# Assay outcomes (PubChem BioAssay)
# HT1080 IDH1KD tx = toxicity to HT-1080 IDH1 knockdown cells (counter line). HT-1080 IDH1 knockdown viability, ATP luminescence, 48 h. Potency, µM (doses to about 46.1 µM), without a hit: at the top dose activity, negative = toxicity, actives largely listed as cytotoxic. actives 2% (n = 360,000);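 further: potency means the concentration at half of the fitted maximal effect; 0% = DMSO wells and -100% = cell-free medium wells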
#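 Knockdown cells (IDH1KD HT-1080) received compounds 2 h after plating at 750 cells/well and were kept 48 h at 37 °C in 5% FBS RPMI. A CellTiter-Glo luminescence read gave % activity for curve fitting.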
# 12-LOX inh = ALOX12 (human) lipoxygenase inhibition | P18054 | purified 12hLO, xylenol orange hydroperoxide absorbance | Potency, µM (highest dose often 108 µM), for inactives: at the highest dose activity change, negative = inhibition, usual class: inhibitors | actives 1.1% (n = 580,000); further: potency means the concentration at half of the fitted maximal effect
# Target sequence (P18054 whole entry, looked up): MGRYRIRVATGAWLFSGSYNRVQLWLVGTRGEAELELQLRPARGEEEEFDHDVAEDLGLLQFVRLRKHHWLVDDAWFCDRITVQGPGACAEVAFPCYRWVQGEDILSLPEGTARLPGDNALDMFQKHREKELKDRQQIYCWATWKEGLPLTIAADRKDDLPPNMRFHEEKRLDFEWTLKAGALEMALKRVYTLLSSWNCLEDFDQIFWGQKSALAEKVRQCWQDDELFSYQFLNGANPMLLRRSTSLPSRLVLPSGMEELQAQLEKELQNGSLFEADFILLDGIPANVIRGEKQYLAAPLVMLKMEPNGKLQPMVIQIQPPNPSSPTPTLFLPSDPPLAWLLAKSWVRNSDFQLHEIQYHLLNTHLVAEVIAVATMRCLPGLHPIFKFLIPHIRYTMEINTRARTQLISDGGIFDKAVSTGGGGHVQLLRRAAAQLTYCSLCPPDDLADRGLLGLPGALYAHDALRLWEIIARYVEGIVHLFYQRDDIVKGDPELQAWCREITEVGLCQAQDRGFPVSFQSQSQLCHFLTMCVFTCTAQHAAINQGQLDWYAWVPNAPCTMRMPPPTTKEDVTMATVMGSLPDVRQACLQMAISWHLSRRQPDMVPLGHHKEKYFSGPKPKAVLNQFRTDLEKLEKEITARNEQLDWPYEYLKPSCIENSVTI
#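 Hydroperoxide product was detected by ferrous iron/xylenol orange as the 573 to 405 nm absorbance ratio. Arachidonic acid at 40 uM (final) was turned over for 30 min at room temperature by 150 nM human 12hLO, pH 7.0 Hepes buffer, after 15 min compound preincubation.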
# HT1080-NT tox = kills 2HG-producing HT-1080-NT fibrosarcoma cells. HT-1080-NT fibrosarcoma viability, CellTiter-Glo ATP luminescence, 48 h. Potency, µM (titrated, usually from 46.1 µM), for the others: at the top dose activity, negative = less viability, most hits filed as cytotoxic. actives 1.6% (n = 360,000);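 further: NT is the 2HG producing partner of a matched IDH1 knockdown line; potency means the concentration at half of the fitted maximal effect; 0% = DMSO-treated cells and -100% = media-only wells without cells; nearly all actives have a fitted effect of over 55% in size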
#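 HT-1080-NT; 750 cells/well; 5% FBS RPMI; 48 h compound, 37 degrees C; CellTiter-Glo luminescence; curve fitting and curve-class assignment.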
# DT40 TDP1 CPT = growth inhibition of DT40 Tdp1-/-;hTDP1 cells with camptothecin (screen for TDP1 inhibitors) | chicken DT40 Tdp1-/-;hTDP1 cells + 20 nM CPT, ATP luminescence, 48 h | Potency, µM (highest dose often 46.2 µM), without a hit: at the top dose activity change, negative = growth inhibition, most hits filed as inhibitors | actives 12% (n = 420,000); further: potency means the concentration at half of the fitted maximal effect; nearly all actives have a fitted effect of over 55% in size
#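 Chicken DT40 Tdp1-/- cells complemented with human TDP1, 400 cells/well, exposed to compounds plus 20 nM camptothecin for at least 48 h at 37 C; viability read as ATP content by CellTiter-Glo luminescence.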
# TDP1 cell noCPT = qHTS for Inhibitors of human tyrosyl-DNA phosphodiesterase 1 (TDP1): qHTS in cells in absence of CPT. DT40 Tdp1-/- hTDP1 cells, no CPT, ATP luminescence, 48 h. Potency, µM (top dose mostly 46.2 µM), without a hit: at the top dose activity change, negative = growth inhibition, actives largely listed as inhibitors. actives 15% (n = 420,000); further: potency means the concentration at half of the fitted maximal effect; nearly all actives have a fitted effect of over 55% in size
#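 No-CPT arm: Tdp1-/-;hTDP1 DT40 cells (400/well) plus compounds, incubated ≥48 hr at 37 °C. Readout CellTiter-Glo luminescence.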
# IL1B secr inh = inhibitors of inflammasome signaling (IL-1 beta secretion) | THP-1 LPS/ATP IL-1B secretion, AlphaLISA, 16 h; active compounds read low | activity change, % at 57.5 µM | actives 4.7% (n = 360,000); in the data active means activity change below about -50%; inconclusive means mostly about -30% to -49%
#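 THP-1 cells pretreated 1 hr with compounds (up to 57.5 uM final), then stimulated with LPS (250 ng/mL final) plus ATP (1.25 mM final); secreted IL-1B measured by AlphaLISA after 16 hr, decreased signal indicating inhibition.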
# Active calls of the source: *; u = inconclusive; x = no result given; ! = a repeat was not active; [ ] = another dose, or the depositor's remark. Many of the other results were omitted from the sample, so hits are more common in it than they were. Unless noted, the call rests on the fitted dose curve; in most records, active means well fitted curve in the direction sought with a large enough effect; inconclusive means small, poorly fitted or top-dose-only effect, or another doubt; inactive means no such curve, though single readings can be large; an effect the other way counts as inactive or inconclusive. Unless noted, on the % scale 0 is the no-effect control and ±100 the full control effect.
SMILES,HT1080 IDH1KD tx,12-LOX inh,HT1080-NT tox,DT40 TDP1 CPT,TDP1 cell noCPT,IL1B secr inh
Cc1ccc(S(=O)(=O)Oc2ccccc2C=C2C(=O)NC(=O)NC2=O)cc1,-28%,u,-9%,-10%,-13%,-55*
COC(=O)C1=C(c2ccc(-c3ccccc3)c(F)c2)C[C@@H]2CC[C@H]1N2C(=O)NCCO,-1%,7%,9%,u,21µM*,-6
C[n+]1c(-c2ccccc2)cc(-c2ccc(Cl)cc2)cc1-c1ccccc1,u,-2%,u,3.7µM*,2.1µM*,-83*
CCN(CC)C(=O)COc1cc(C)cc2oc(=O)c3c(c12)CCCC3,-4%,-12%,-4%,u,u,-50*
CC1OC(OC2C=C3CCC4C(CCC5(C)C(c6ccc(=O)oc6)CCC45O)C3(C)CC2)C(O)C(OC2OC(CO)C(O)C(O)C2O)C1O (configuration not stated),0.18µM*,1%,0.21µM*,0.16µM*,0.18µM*,-71*
COCCN1CCC(N2CCN(C(=O)Cc3ccc(Cl)cc3)CC2)C1=O (configuration not stated),x,22%,x,x,x,x
COc1ccccc1CNC(=O)CCC1N=C2c3ccccc3N=C(SCc3cccc(Cl)c3)N2C1=O (configuration not stated),x,-10%,x,u,u,x
CC(C)[C@H]1C(=O)N[C@H](CO)Cc2c[nH]c3cccc(c23)N1C,x,40µM*,x,x,x,x
COC(=O)[C@@]1(Cc2ccccc2)[C@H]2C(=O)N(Cc3ccccc3)C(=O)[C@H]2[C@H]2CN=C(SCc3ccc(C#N)cc3)N21,4%,-25%,12%,u,u,19
COCCN1CCC(N2CCN(C(=O)Cc3c(F)cccc3Cl)CC2)C1=O (configuration not stated),x,81%,x,x,x,x
Oc1ccc(CCNCc2cc3c(cc2Br)OCO3)cc1,-29%,-3%,-6%,u,29µM*,u
O=C(C1CCCCC1)N1Cc2ccccc2-n2nncc2C1,-2%,-4%,1%,-104%,-111%,3
O=c1oc2ccccc2c(O)c1[C@H]1c2ccc(O)cc2Oc2c1c(=O)oc1ccccc21,-19%,u,u,u,23µM*,-92*
CCC(C)NC(=O)c1c(N)n(CC2CCCO2)c2nc3ccccc3nc12 (configuration not stated),-18%,u,-28%,-14%,-29%,-57*
COC(=O)C1=C(c2ccc(F)cc2OCc2ccccc2)C[C@@H]2CC[C@H]1N2C(=O)NCc1ccccc1OC,-12%,0%,-5%,26µM*,u,0
COc1cc2c3c(c1OC)-c1cc(O)ccc1CC3NCC2 (configuration not stated),2%,-6%,1%,-5%,u,40
CCOP(=O)(Nc1ccc2c(c1)C(=NNC(N)=S)c1ccccc1-2)OCC,u,22µM*,u,18µM*,9.2µM*,0
CCOC(=O)[C@]12Cc3cc(OC)ccc3[C@H]1N(CCC(=O)OC)C(=O)c1cc(OC)ccc12,u,-18%,u,u,15µM*,-54*
O=C(c1cccs1)N1C[C@@H]2C[C@H](C1)c1c(-c3cncnc3)ccc(=O)n1C2,x,8%[176 µM],x,x,x,x
Cc1ccc(-n2c(/C=C/c3cccc4ccccc34)nc3ccccc3c2=O)cc1,x,5%,x,u,21µM*,x
CC(C)c1ccc(OCC(=O)Nc2cc(-c3nc4ncccc4o3)ccc2Cl)cc1,x,-3%,x,u,6.5µM*,x
COc1ccc2[nH]c(C)c(CCN3CCC(=O)C(C)C3C)c2c1 (configuration not stated),0%,u,7%,-11%,-14%,-11
Brc1ccccc1CNCCc1ccc2c(c1)OCO2,-20%,u,-26%,u,u,-13
CCOC(=O)c1c(C)n(Cc2ccccc2)c2ccc(OC)cc12,x,12%,x,x,x,x
O=C(NCc1ccco1)[C@H]1CN2CC[C@H]1C[C@@H]2Cn1cc(CCO)nn1,x,2%[176 µM],x,x,x,x
SMILES,HT1080 IDH1KD tx,12-LOX inh,HT1080-NT tox,DT40 TDP1 CPT,TDP1 cell noCPT,IL1B secr inh
CC1OC(OC2C(O)CC(OC3C(O)CC(OC4CCC5(C)C(CCC6C5CCC5(C)C(C7=CC(=O)OC7)C(O)CC65O)C4)OC3C)OC2C)CC(O)C1O (configuration not stated),0.58µM*,3%,1µM*,1.5µM*,0.82µM*,-99*
c1ccc(C2(NC3=NCCO3)CCCCC2)cc1,-11%,-1%,-6%,u,9.2µM*,u
COc1ccc(CC(=O)Nc2ccc(N3CCC(NC(C)Cc4cccnc4)CC3)cc2)cc1 (configuration not stated),x,13%,x,x,x,x
Cc1[nH]c2ccc(C34CC5CC(CC(C5)C3)C4)cc2c1CCN,x,32µM*,x,x,x,x
COC(=O)C1=C(c2ccc(S(C)(=O)=O)cc2)C[C@@H]2CC[C@H]1N2C(=O)NCc1cccc2ccccc12,11%,u,8%,29µM*,x,-11
CCOC(=O)C1CCCN(Cc2ccc(-c3ccccc3)cc2)C1 (configuration not stated),-3%,u,-1%,u,u,-9
COC(=O)C1=C(N)Oc2c(c(=O)oc3ccccc23)[C@]12C(=O)N(C)c1ccccc12,1%[9.24 µM],u,16%,u,u,0
Cc1ncc2c(n1)C[C@@H]1CC[C@H]2N1C(=O)C1CCCC1,x,33%,x,x,x,x
Cc1ccc(C)c(N2CCN(C(=O)CCS(=O)(=O)c3ccc4c(c3)oc(=O)n4C)CC2)c1,1%,-13%,-13%,16µM*,15µM*!,-21
O=C1NC2(CCN(Cc3cccnc3)C2)COc2ccccc21 (configuration not stated),x,84%[176 µM],x,x,x,x
CC(C)Oc1cc(-n2c(=S)[nH]c3ccccc3c2=O)c(Cl)cc1Cl,u,0%,-27%,u,16µM*,29
C=CCN(C)C[C@H]1CN2CC[C@H]1C[C@@H]2CNC(=O)COC,x,-1%[176 µM],x,x,x,x
COc1ccc(CN2CCN(Cc3ccccc3OC)CC2)cc1,-8%,u,0%,-19%,u,6
CCn1c(=O)c(=O)[nH]c2cc(C(=O)N3C4CCC3CC4)ccc21,x,21%,x,x,x,x
O=C(Nc1ccc2n(c1=O)C[C@H]1C[C@@H]2CN(CC2CCCCC2)C1)C1CCCCC1,x,3%[176 µM],x,x,x,x
CCCS(=O)(=O)NC[C@H]1C[C@@H]2CCN1C[C@@H]2c1cc(-c2ccc(F)cc2)nn1C,x,15%[176 µM],x,x,x,x
